Source: PubChem
Only some compounds are listed: those with a hit (about 2.5% of all), similar ones and a draw of the others.
MARV entry inh: Marburg virus entry inhibition. Marburg virus pseudotyped entry inhibition, cell reporter. Potency, µM (titrated, usually from 37.8 µM), inactives show at the top dose activity change, negative = inhibition, hits mostly inhibitors. 300,000 tested, 1.8% active. AID 540276; calls by dose curve; tested in HEK293 cells
Vaccinia Venus: inhibitors of vaccinia virus (Venus reporter); Potency, µM (series often up to 36.5 µM), for the others: at the top dose activity change, negative = inhibition, actives largely listed as inhibitors; 330,000 tested, 0.46% active; AID 720580; Vaccinia virus Venus reporter expression, fluorescence; calls by dose curve; tested in A549 cells; further: nearly all actives have a fitted effect of over 30% in size
LASV entry inh: Lassa virus entry inhibition. Lassa virus pseudotype entry inhibition, cell reporter. Potency, µM (highest dose often 37.9 µM), inactives show at the highest dose activity change, negative = inhibition, most hits filed as inhibitors. 300,000 tested, 1.2% active. AID 540256; calls by dose curve; tested in HEK293 cells; further: nearly all actives have a fitted effect of over 50% in size
Vaccinia mCherry: inhibitors of vaccinia virus infection (mCherry reporter signal); Vaccinia virus mCherry reporter infection, fluorescence; Potency, µM (highest dose often 36.5 µM), inactives show at the highest dose activity change, negative = inhibition, most hits filed as inhibitors; 310,000 tested, 0.63% active; AID 720579; calls by dose curve; tested in A549 cells; further: nearly all actives have a fitted effect of over 35% in size
* hit, by the source's call; i = inactive; ? = inconclusive; · = no result given; ! = repeats disagree; [ ] = remark or other dose. On the % scale 0 is the no-effect control and ±100 the full control effect; potency means the concentration at half of the fitted maximal effect.

SMILES | MARV entry inh | Vaccinia Venus | LASV entry inh | Vaccinia mCherry
COc1ccc(NCC(=O)N/N=C/c2c(C)nn(Cc3ccccc3)c2Cl)cc1 | ? | -17% | 7.9µM* | -8%
CN1CC[C@@]2(C)c3cc(O)ccc3N(C)C12 (stereo not given in full) | 7.9µM* | -15% | 8.2µM* | -22%
O=C(NCc1ccco1)c1nc2c(nnn2Cc2ccccc2Cl)c(=O)[nH]1 | ? | 11µM* | 13µM* | 13µM*
COC(=O)[C@](O)(c1c[nH]c2ccccc12)C(F)(F)F | 3% | · | · | ·
CCOc1ccc(C2c3[nH]c4ccccc4c3CCN2CCCn2cccn2)cc1 (stereo not given) | ? | 1% | ? | ?
Cc1c(O)ccc2c(CN3CCN(C/C=C/c4ccccc4)CC3)cc(=O)oc12 | 8.9µM* | -28% | ? | -7%
Cc1cccc(CNC(=O)c2cnn(-c3nccc(-c4cc5ccccc5o4)n3)c2C2CC2)n1 | · | -11% | · | -21%
COc1ccc(-c2noc(CSc3nnc(CCc4ccccc4)n3-c3ccccc3)n2)cc1OC | -1% | -25% | 4.1µM* | -15%
COc1ccc(NC(=O)c2c(Nc3ccccc3)sc(C(=O)c3ccc(F)cc3)c2N)cc1 | 6.3µM* | ? | 13µM* | ?
CN(c1ccccc1)S(=O)(=O)c1cccc(NC(=O)CN2CCCc3ccccc32)c1 | 8.9µM* | -25% | ? | -20%
COc1ccc(OC)c([C@H]2/C(=C(\O)c3ccc(C)cc3)C(=O)C(=O)N2Cc2ccco2)c1 | -24%[46.1 µM] | · | · | ·
COc1ccc2c3c(c(=O)oc2c1)[C@H]1O[C@](c2ccsc2)(Cc2ccccc21)O3 | -20%[14.2 µM] | · | · | ·
Cc1cc(Cl)ccc1OCC(=O)N1CCN(C)CC1 | 14% | -9% | 12% | ·
CCN(CC)CCOC(=O)C1(c2ccccc2)CCCC1 | -28% | -11% | 0% | i
COc1cc(CNC(C)c2ccccc2)cc(Br)c1OCc1ccccc1 (stereo not given) | 7.9µM* | ? | ? | -25%
CCOc1ccc(-c2cc(C(=O)N3CCN(C)CC3)c3ccccc3n2)cc1 | ? | -3% | -29% | -8%
CN(C)c1ccc(C(=O)Nc2nc3c(s2)CCCC3)cc1 | ? | -23% | ? | ?
Cc1ccc(NC(=O)c2sc3nc(C)nc(N4CCN(c5ccccn5)CC4)c3c2C)c(C)c1 | 11µM* | -1% | -26% | -3%
COc1[nH]c(/N=C/c2ccco2)c(C#N)c1C#N | · | 14% | · | i
Cc1ccc2cc(C(c3nnnn3Cc3ccccc3)N3CCN(c4ccccc4)CC3)c(=O)[nH]c2c1 (stereo not given) | 21µM* | · | -19% | ·
CC(C)(C)c1ccc(C(=O)Nc2ccc(CC(=O)O)cc2)o1 | ? | -6% | 2.3µM* | i
COc1ccc(CNCC(O)(c2ccccc2)c2ccc(F)cc2)cc1OC (stereo not given) | 2.8µM* | -11% | ? | 4%
COc1cc(C2CC(=O)c3c([nH]c(C(=O)OCC4CCCCC4)c3C)C2)cc(OC)c1OC (stereo not given) | ? | ? | -7%[46.1 µM] | -15%
OC(c1ccc2c(c1)CN(Cc1ccc3nsnc3c1)CCO2)C1CCCCC1 (stereo not given) | · | -2% | · | -10%
CCCn1c(NC(=O)C2CCN(S(=O)(=O)c3cccs3)CC2)nc2ccccc21 | 13µM* | ? | ? | -26%
SMILES | MARV entry inh | Vaccinia Venus | LASV entry inh | Vaccinia mCherry
c1coc(CNc2ncnc3[nH]ncc23)c1 | ? | ? | -27%[46.1 µM] | 6.3µM*!
CCCSc1nc2c(cnn2-c2ccccc2)c(=O)[nH]1 | · | -12% | · | i
COC(=O)C1(C(=O)OC)CC(CO)C(=O)[C@@H]1c1ccccc1 (stereo not given in full) | -8%[14.2 µM] | · | · | ·
C[C@]12c3[nH]c4ccc(Cl)cc4c3CCN1C(=O)[C@@H](CC(=O)NCC13CC4CC(CC(C4)C1)C3)C[C@@H]2C(=O)N1CCCCC1 | -1% | ? | · | 28µM*
O=c1[nH]c(=S)[nH]c(O)c1N=Nc1ccc(SC(F)F)cc1 | ? | -4% | 4µM* | -17%
COc1ccc(-c2csc(N(CCCN(C)C)C(=O)c3ccccc3Cl)n2)cc1 | 5.6µM* | ? | ? | 11µM*
CC(=O)OC[C@H]1O[C@H](CC=NO[C@H](C)c2cn([C@H](CO)Cc3ccccc3)nn2)C=C[C@@H]1OC(C)=O | 13%[14.2 µM] | · | -21%[14.3 µM] | ·
Clc1ccc([C@@H](c2ccccc2Cl)C(Cl)Cl)cc1 | -12% | · | · | ·
C=CCN1C(=O)CC[C@@]23C1=NC(C(=O)OC)=C(C(=O)OC)[C@@H]2N(CC=C)c1ccccc13 | -3%[14.2 µM] | · | · | ·
COc1ccc(NC(=O)Nc2ccc3[nH]ccc3c2)cc1 | 12% | -2% | -4% | -8%
C=C1CC2(CC(c3ccccc3)OC(c3ccccc3)C2)OC1=O (stereo not given) | ? | ? | ? | 11µM*
Nc1ccccc1O | · | 1% | · | i
O=C1CCC[C@@H]2C[C@@]3(C[C@@H]4CCN1[C@H]24)Nc1cc([N+](=O)[O-])ccc1NC3=NCc1ccccc1 | · | -29% | · | -11%
CN1CCN(C(=O)/C=C/c2cn(-c3ccccc3)nc2-c2ccc3c(c2)OCCO3)CC1 | 21µM* | ? | ? | ?
O=C1c2ccccc2C(=O)C1c1cc2ccccc2cn1 | · | -8% | · | -13%
Cc1ncc2c(c1CNC(=O)c1ccccc1F)CCN(C(=O)c1[nH]c3ccc(Cl)cc3c1C)C2 | · | -3% | · | 1%
O=C(C[n+]1c2ccccc2cc2ccccc21)c1ccc(F)cc1 | · | 3% | · | 29%
CCN1C(=O)NC(CCc2ccccc2)C(C(=O)OC)=C1C (stereo not given) | 17%[14.2 µM] | · | · | ·
COc1cc(/C=C/C(=O)O)ccc1O | · | ? | · | 3%
O=C(NCCc1ccccc1)c1ccc2nccnc2c1 | 1.3µM* | -2% | 2.8µM* | i
CC1CCc2c(sc3nc(C4CC4)nc(N4CCN(C(=O)c5ccco5)CC4)c23)C1 (stereo not given) | ? | ? | ? | 14µM*
Cc1cc(N2CCN(C(=O)c3ccco3)CC2)n2nc(-c3cccc(Cl)c3)cc2n1 | 16µM* | · | 26µM* | ·
CCN(CC)S(=O)(=O)c1ccc2oc(SCc3ccc(F)cc3)nc2c1 | ? | ? | 11µM* | ·
O=C(NCCCOc1cccc(CN2CCCCC2)c1)c1ccc(Cl)c(Cl)c1 | ? | -25% | ? | -10%
O=C(Nc1cc(Cl)cc2c1-c1ccc(Cl)cc1C2O)C(Cl)Cl (stereo not given) | ? | -26% | 13µM* | -26%
SMILES | MARV entry inh | Vaccinia Venus | LASV entry inh | Vaccinia mCherry
COC(=O)c1[nH]c2cccc(OC)c2c1NC(=O)CN1CC(C)OC(C)C1 (stereo not given) | 10% | · | -12% | ·
Fc1ccccc1N1CCN(C(c2cccs2)c2nnnn2CCc2ccccc2)CC1 (stereo not given) | ? | -25% | ? | -13%
CCOc1cccc(/C=N/NC(=O)c2cc(-c3cccn3C)n[nH]2)c1O | ? | ? | 22µM* | ?
CCN(CC)S(=O)(=O)c1ccc2c(c1)nc(CCC(=O)Nc1cccc(C(F)(F)F)c1)n2CC | 11µM* | ? | ? | ·
O=C(CN1CCN(Cc2ccc(Cl)cc2)C1=O)NCCCN1CCN(c2ccc(F)cc2)CC1 | 13µM* | · | -23% | ·
Nc1ccc(/C=C/c2ccnc3ccccc23)cc1 | · | -14% | · | -20%
O=C(CSc1nc2ccccc2o1)NC1CCCC1 | 0%[46.1 µM] | 0% | · | -7%
CCN(C(=O)CSc1nc(-c2ccccc2)no1)c1cccc(C)c1 | -26%[46.1 µM] | ? | 0%[46.1 µM] | 2.8µM*
O=C(/C=C/c1cccc(Cl)c1)c1ccc([N+](=O)[O-])o1 | · | 10µM* | · | 10µM*
